Measurements taken from PubChem BioAssay (NCATS).
Values joined by “and” are separate entries in the source; they are usually repeats but may differ in a detail not shown here. Identical values can stand only once. Results filed as inconclusive are left out. Active and inactive are the calls of the source. Unless noted, calls follow the shape of the dose curve; as a rule, active = well fitted curve in the direction sought with a large enough effect; inconclusive = small, poorly fitted or top-dose-only effect, or another doubt; inactive = no such curve, though single readings can be large; an effect the other way counts as inactive or inconclusive.

Key:
[1] = biological target: Cytochrome P450 2D6 (Homo sapiens) (UniProt P10635); assay: qHTS for inhibitors of CYP2D6 against the NCATS DSHEA and TCM libraries (AID 1919972); also: % is scaled to controls: 0 for no effect and ±100 for the full control effect
Sequence of Cytochrome P450 2D6 (Homo sapiens) (P10635 whole entry, looked up): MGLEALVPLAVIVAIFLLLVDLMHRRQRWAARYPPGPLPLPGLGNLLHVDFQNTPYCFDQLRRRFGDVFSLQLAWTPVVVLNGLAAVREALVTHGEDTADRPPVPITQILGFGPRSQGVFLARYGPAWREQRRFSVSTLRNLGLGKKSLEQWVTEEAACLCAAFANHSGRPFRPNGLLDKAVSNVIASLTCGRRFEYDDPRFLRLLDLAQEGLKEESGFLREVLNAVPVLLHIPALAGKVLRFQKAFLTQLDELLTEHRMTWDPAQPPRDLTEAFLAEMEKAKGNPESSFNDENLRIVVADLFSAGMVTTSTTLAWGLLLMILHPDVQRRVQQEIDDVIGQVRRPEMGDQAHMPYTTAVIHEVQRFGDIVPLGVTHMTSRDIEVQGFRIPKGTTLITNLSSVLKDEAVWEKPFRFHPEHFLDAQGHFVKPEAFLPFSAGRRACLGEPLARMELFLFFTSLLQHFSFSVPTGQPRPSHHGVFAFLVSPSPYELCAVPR
Method in brief: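 Steps: enzyme plus luciferin substrate dispensed; test substances pinned; 15 min RT; 1x NADPH regenerating solution added, 30–45 min RT protected from light; detection reagent, 30 min RT; luminescence measured. Minus-enzyme wells as background.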

[2] = biological target: Cytochrome P450 2C19 (Homo sapiens) (UniProt P33261); assay: qHTS for inhibitors of CYP2C19 against the NCATS DSHEA and TCM libraries (AID 1919974);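 also: luminescence from luciferin released by CYP2C19 oxidation of a pro-luciferin substrate; potency is read from the fitted curve at half-maximal effect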
Sequence of Cytochrome P450 2C19 (Homo sapiens) (P33261 whole entry, looked up): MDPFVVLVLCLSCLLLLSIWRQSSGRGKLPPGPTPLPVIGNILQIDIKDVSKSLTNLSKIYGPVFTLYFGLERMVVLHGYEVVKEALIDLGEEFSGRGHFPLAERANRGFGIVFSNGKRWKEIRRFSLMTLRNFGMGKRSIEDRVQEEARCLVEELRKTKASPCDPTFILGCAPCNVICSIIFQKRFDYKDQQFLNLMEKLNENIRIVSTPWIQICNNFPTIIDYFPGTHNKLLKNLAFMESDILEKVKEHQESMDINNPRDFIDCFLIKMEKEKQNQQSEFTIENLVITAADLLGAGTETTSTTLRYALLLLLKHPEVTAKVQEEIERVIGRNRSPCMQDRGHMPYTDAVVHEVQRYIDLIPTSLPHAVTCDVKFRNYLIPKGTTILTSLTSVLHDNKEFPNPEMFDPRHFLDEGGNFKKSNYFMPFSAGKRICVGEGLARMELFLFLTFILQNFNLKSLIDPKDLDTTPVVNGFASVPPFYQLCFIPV
Method in brief: (§1)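 Luminescent P450-Glo readout. Enzyme plus pro-luciferin substrate in manufacturer buffer (typically 100 mM KPO4); 15 min RT preincubation; 1x NADPH regenerating system, 30-45 min RT in the dark; detection reagent 30 min.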

[3] = KB-3-1 P-gp reporter qHTS against the NCATS DSHEA and TCM libraries (AID 1919975); also: 0% is about no effect
Method in brief: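 CellTiter-Glo luminescence viability readout; KB-3-1 parental cells, 500/well, attached ~4 h, then compound for ~72 h, 37C, 5% CO2. Bortezomib intraplate control.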

[4] = biological target: Cytochrome P450 1A2 (Homo sapiens) (UniProt P05177); assay: qHTS for inhibitors of CYPIA2 against the NCATS DSHEA and TCM libraries (AID 1919976); also: potency is read from the fitted curve at half-maximal effect
Sequence of Cytochrome P450 1A2 (Homo sapiens) (P05177 whole entry, looked up): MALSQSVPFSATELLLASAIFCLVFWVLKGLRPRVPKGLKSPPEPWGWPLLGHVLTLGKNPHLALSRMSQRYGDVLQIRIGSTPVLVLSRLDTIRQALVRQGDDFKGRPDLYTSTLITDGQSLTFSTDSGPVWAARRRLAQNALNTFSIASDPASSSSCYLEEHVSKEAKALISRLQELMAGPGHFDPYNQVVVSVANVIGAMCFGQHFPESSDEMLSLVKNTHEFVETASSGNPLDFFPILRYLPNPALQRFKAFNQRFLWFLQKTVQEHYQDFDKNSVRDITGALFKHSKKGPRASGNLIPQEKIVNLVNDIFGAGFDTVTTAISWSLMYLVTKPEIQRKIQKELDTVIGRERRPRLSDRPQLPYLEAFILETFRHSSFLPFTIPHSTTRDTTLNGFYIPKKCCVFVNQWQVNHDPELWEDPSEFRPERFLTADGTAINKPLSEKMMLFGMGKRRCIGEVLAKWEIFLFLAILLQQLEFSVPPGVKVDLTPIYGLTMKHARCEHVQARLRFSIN
Method in brief: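 Human CYP1A2 with its pro-luciferin substrate in supplier buffer (typically 100 mM KPO4) was pre-incubated with compounds 15 min at RT. Reaction was started with 1x NADPH regeneration solution and run 30-45 min at RT in the dark, then luminescence was read after P450-Glo detection reagent (30 min RT).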

[5] = qHTS Counterscreen for compound interference against the NCATS DSHEA and TCM libraries (AID 1919978); conditions: firefly luciferase detection reagent interference, luminescence;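 also: compounds preincubated with 1 µM D-luciferin or buffer before detection reagent; % of control where 0% means no effect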
Method in brief: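 Luminescence counterscreen for detection-kit interference: compounds at 19.5 nM–39.8 uM final, 15 min RT with 1 uM D-luciferin or buffer only; detection reagent added, 30 min RT, then read.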

[6] = Dual reporter qHTS for agonist of Pregnane X Receptor (hPXR) against the NCATS DSHEA and TCM libraries: Fluorescence readout (AID 1920058); also: 0% is about no effect
Method in brief: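 hPXR-Luc HepG2 cells (2000/well) in phenol red-free medium with charcoal-stripped FBS attached for 5 h, then were exposed to compounds for about 24 h at 37 °C. Viability was read by CellTiter-Fluor fluorescence (Ex/Em 405/540 nm) after 1 h.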

[7] = biological target: Nuclear receptor subfamily 1 group I member 2 (Homo sapiens) (UniProt O75469); assay: Dual reporter qHTS for agonist of Pregnane X Receptor (hPXR) against the NCATS DSHEA and TCM libraries: Luminescence readout (AID 1920059); also: 0% is about no effect
Sequence of Nuclear receptor subfamily 1 group I member 2 (Homo sapiens) (O75469 whole entry, looked up): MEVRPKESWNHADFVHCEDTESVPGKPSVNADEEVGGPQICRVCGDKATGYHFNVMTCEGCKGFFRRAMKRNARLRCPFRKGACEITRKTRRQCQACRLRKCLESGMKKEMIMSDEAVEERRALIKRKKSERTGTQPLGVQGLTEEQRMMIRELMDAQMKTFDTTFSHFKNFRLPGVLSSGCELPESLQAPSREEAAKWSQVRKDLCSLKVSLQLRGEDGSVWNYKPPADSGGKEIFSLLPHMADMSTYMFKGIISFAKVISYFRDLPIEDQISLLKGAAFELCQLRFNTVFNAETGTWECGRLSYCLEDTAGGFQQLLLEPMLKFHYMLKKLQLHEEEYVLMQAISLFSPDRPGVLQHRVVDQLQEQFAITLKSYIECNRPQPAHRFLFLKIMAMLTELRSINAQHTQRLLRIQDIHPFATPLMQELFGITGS
Method in brief: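 hPXR-Luc HepG2 cells, 2000/well in 5% charcoal-stripped FBS medium, attached 5 h, then exposed 24 h at 37C to compounds. Viability by CellTiter-Fluor, then luciferase luminescence with ONE-Glo.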

[8] = biological target: Nuclear receptor subfamily 1 group I member 2 (Homo sapiens) (UniProt O75469); assay: Dual reporter qHTS for antagonist of Pregnane X Receptor (hPXR) against the NCATS DSHEA and TCM libraries: Luminescence Readout (AID 1920060);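 also: HepG2 cells carrying hPXR luciferase reporter stimulated with rifampicin at 2 µM; 0% is about no effect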
Method in brief: (§2)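 HepG2 hPXR-Luc, 2000 cells/well, charcoal-stripped FBS medium; 5 h attach; RIF 2 uM final; 24 h 37C/5% CO2; CellTiter-Fluor 1 h, fluor 405/540; ONE-Glo 30 min RT, lum.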

[9] = Dual reporter qHTS for antagonist of Pregnane X Receptor (hPXR) against the NCATS DSHEA and TCM libraries: Fluorescence Readout (AID 1920061); also: 0% is about no effect
Method in brief: as §2

[10] = qHTS drug screen for cell cycle checkpoint inhibitors in PARPi-resistant BRCA-mutant ovarian cancer cell lines. (AID 1963452; calls by dose curve; also: potency is read from the fitted curve at half-maximal effect); conditions: PEO1/OlaR viability, CellTiter-Glo luminescence, 96 h; for Z-AUC: stronger effect = lower value
Method in brief: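 PEO1, PEO4 and PEO1/OlaR ovarian cancer cells, 600 per well, exposed 96 h at 37C to a dilution series. Viability read by CellTiter-Glo luminescence, normalized to DMSO and empty wells; activity summarized as Z-AUC.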

[11] = biological target: Cytochrome P450 2C9 (Homo sapiens) (UniProt P11712); assay: qHTS for inhibitors of CYP2C9 against the NCATS DSHEA and TCM libraries (AID 1919973);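 also: luminogenic pro-luciferin CYP2C9 substrate turned into luciferin with NADPH regeneration; series mostly up to about 34 µM; % is scaled to controls: 0 for no effect and ±100 for the full control effect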
Sequence of Cytochrome P450 2C9 (Homo sapiens) (P11712 whole entry, looked up): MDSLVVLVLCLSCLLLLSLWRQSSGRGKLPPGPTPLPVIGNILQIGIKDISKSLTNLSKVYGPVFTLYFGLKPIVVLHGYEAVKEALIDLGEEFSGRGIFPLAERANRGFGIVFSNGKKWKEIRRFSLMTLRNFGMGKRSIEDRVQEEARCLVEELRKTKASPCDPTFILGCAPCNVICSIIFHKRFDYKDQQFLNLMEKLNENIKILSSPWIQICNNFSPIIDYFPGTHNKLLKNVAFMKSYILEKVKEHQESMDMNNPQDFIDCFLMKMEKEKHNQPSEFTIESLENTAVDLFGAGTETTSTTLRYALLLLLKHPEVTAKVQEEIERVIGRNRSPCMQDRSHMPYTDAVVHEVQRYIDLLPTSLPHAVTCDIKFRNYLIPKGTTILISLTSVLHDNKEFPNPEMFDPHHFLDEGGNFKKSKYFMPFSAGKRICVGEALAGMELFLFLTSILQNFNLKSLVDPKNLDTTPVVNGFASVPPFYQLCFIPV
Method in brief: as §1

[12] = measured here: PEO1 parental Z-AUC

C[C@@]12CC[C@@H]3[C@@](CC[C@H]4[C@@]3(C)CCC[C@@]4(C)C(=O)O)(CC1=O)C2
outcome [1]: inactive | Potency [2]: 14100 nM (active) | outcome [3]: inactive | Potency [4]: inactive | max response [5]: 0.713% (inactive) | outcome [6]: inactive | outcome [7]: inactive | outcome [8]: inactive | outcome [9]: inactive

c1cn2cc(-c3ccc4cn[nH]c4c3)nc(Nc3ccc(N4CCOCC4)cc3)c2n1
Z-AUC [10]: -0.306 (inactive) | Z-AUC [10, 12]: -0.0182 | Z-AUC ([10]; measured here: PEO4 Z-AUC): 0.447

c1cc(Nc2cc(C3CC3)[nH]n2)nc(Nc2ccc3nc[nH]c3c2)n1
Z-AUC [10]: -1.72 (inactive) | Z-AUC [10, 12]: -2.08 | Z-AUC ([10]; measured here: PEO4 Z-AUC): -2.23

O=C(/C=C/c1cccc(S(=O)(=O)Nc2ccccc2)c1)NO
Z-AUC [10]: -0.934 (inactive) | Z-AUC [10, 12]: -1.03 | Z-AUC ([10]; measured here: PEO4 Z-AUC): -1.35

O=C(/C=C\n1cnc(-c2cc(C(F)(F)F)cc(C(F)(F)F)c2)n1)N1CC(F)(F)C1
Z-AUC [10]: -0.848 (inactive) | Z-AUC [10, 12]: -1.85 | Z-AUC ([10]; measured here: PEO4 Z-AUC): -1.38

C#CC[C@H](c1nc2cc(Cl)ccc2c(=O)n1Nc1ccccc1)N(CCCN)C(=O)c1cccc(Cl)c1F
Potency [10]: 1230 nM (active) | Z-AUC [10, 12]: -1.73 | Z-AUC ([10]; measured here: PEO4 Z-AUC): -1.5

Cc1cc(Nc2cc(N3CCN(C)CC3)nc(/C=C/c3ccccc3)n2)n[nH]1
Potency [10]: 490 nM (active) | Z-AUC [10, 12]: -1.58 | Z-AUC ([10]; measured here: PEO4 Z-AUC): -1.32

CC(C)=CCC(O)/C(C)=C/CO[C@@H]1O[C@H](CO)[C@@H](O)[C@H](O)[C@H]1O (some centres undefined)
outcome [1]: inactive | Potency [2]: 2510 nM (active) | outcome [3]: inactive | Potency [4]: 3550 nM (active) | max response [5]: -4.77% (inactive) | outcome [6]: inactive | outcome [7]: inactive | outcome [8]: inactive | outcome [9]: inactive

Cc1cc(O)c(-c2ccc([C@@H](C)CN(C)C)cc2)c2c1[nH]c(=O)c1sccc12
Z-AUC [10]: -1.8 (inactive) | Z-AUC [10, 12]: -2.07 | Z-AUC ([10]; measured here: PEO4 Z-AUC): -2.02

CCn1c(=O)c(-c2ccn[nH]2)cc2c(C)nc(N)nc21
Z-AUC [10]: -0.643 (inactive) | Z-AUC [10, 12]: -0.106 | Z-AUC ([10]; measured here: PEO4 Z-AUC): -0.63

Cc1ccc(NC(=O)Nc2cc(C(F)(F)F)ccc2F)cc1Nc1ccc2c(c1)NC(=O)/C2=C\c1ccc[nH]1
Z-AUC [10]: 0.377 (inactive) | Z-AUC [10, 12]: 0.106 | Z-AUC ([10]; measured here: PEO4 Z-AUC): 0.2

C[C@H]1Oc2cc(cnc2N)-c2c(nn(C)c2C#N)CN(C)C(=O)c2ccc(F)cc21
Z-AUC [10]: 0.784 (inactive) and 2.21 (inactive) | Z-AUC [10, 12]: -0.00425 and 0.761 | Z-AUC ([10]; measured here: PEO4 Z-AUC): -0.356 and 0.596

CC(C)=CCC[C@](C)(O[C@@H]1O[C@H](CO[C@@H]2O[C@H](CO)[C@@H](O)[C@H](O)[C@H]2O)[C@@H](O)[C@H](O)[C@H]1O)C1CC[C@]2(C)[C@@H]1[C@H](O)CC1[C@@]3(C)CC[C@H](O[C@@H]4O[C@H](CO)[C@@H](O)[C@H](O)[C@H]4O[C@@H]4O[C@H](CO)[C@@H](O)[C@H](O)[C@H]4O)C(C)(C)[C@@H]3CC[C@]12C (some centres undefined)
outcome [1]: inactive | outcome [11]: inactive | Potency [2]: 1000 nM (active) | outcome [3]: inactive | max response [5]: -2.77% (inactive) | outcome [6]: inactive | outcome [7]: inactive | outcome [8]: inactive | outcome [9]: inactive

CC[C@]12C=CCN3CC[C@@]4(c5cc([C@@]6(C(=O)OC)C[C@H]7C[C@@H](C(C)(F)F)CN(Cc8c6[nH]c6ccccc86)C7)c(OC)cc5N(C)[C@H]4[C@@](O)(C(=O)OC)[C@@H]1OC(C)=O)[C@@H]32
Z-AUC [10]: -2.08 (inactive) and -1.5 (inactive) | Z-AUC [10, 12]: -0.895 and -0.96 | Z-AUC ([10]; measured here: PEO4 Z-AUC): -1.63 and -1.07

CC[C@@](C)(Nc1ccnc(-c2c[nH]c3ncccc23)n1)C(=O)NCC(F)(F)F
Z-AUC [10]: -1.18 (inactive) | Z-AUC [10, 12]: -0.201 | Z-AUC ([10]; measured here: PEO4 Z-AUC): -0.4

C[C@H]1[C@H](O)O[C@@H]2O[C@@]3(C)CC[C@H]4[C@H](C)CC[C@@H]1[C@@]24OO3
Z-AUC [10]: 1.05 (inactive) | Z-AUC [10, 12]: 0.808 | Z-AUC ([10]; measured here: PEO4 Z-AUC): 1.02

Cc1ccc(-c2ccc3c(ccc4sc5c(c43)NC[C@@H](C)NC5=O)n2)cn1
Z-AUC [10]: -0.119 (inactive) | Z-AUC [10, 12]: 0.305 | Z-AUC ([10]; measured here: PEO4 Z-AUC): -0.383

Cc1c(NC(=O)c2cc(C(N)=O)nc3cc(F)ccc23)c(C(F)(F)F)nn1Cc1ccc(C#N)cc1
Z-AUC [10]: -2.01 (inactive) | Z-AUC [10, 12]: -1.49 | Z-AUC ([10]; measured here: PEO4 Z-AUC): -1.92

Cc1ccc([N+](=O)[O-])cc1S(=O)(=O)N(C)/N=C/c1cnc2ccc(Br)cn12
Z-AUC [10]: -2.4 (inactive) | Z-AUC [10, 12]: -2.53 | Z-AUC ([10]; measured here: PEO4 Z-AUC): -2.56

CCO[C@@H]1OC(=O)C[C@@H]1NC(=O)[C@@H]1CCCN1C(=O)[C@@H](NC(=O)c1ccc(N)c(Cl)c1)C(C)(C)C
Z-AUC [10]: 0.612 (inactive) | Z-AUC [10, 12]: 0.457 | Z-AUC ([10]; measured here: PEO4 Z-AUC): 0.143

CC[C@H](NC(=O)[C@H](CS(=O)(=O)CC1CC1)N[C@@H](c1ccc(F)cc1)C(F)(F)F)C(=O)C(=O)NC1CC1
Z-AUC [10]: 0.263 (inactive) | Z-AUC [10, 12]: 1.63 | Z-AUC ([10]; measured here: PEO4 Z-AUC): 1.51

C[C@@H]1CCN(C(=O)N2CCCC2)C[C@@H]1N(C)c1ncnc2[nH]ccc12
Z-AUC [10]: -0.093 (inactive) | Z-AUC [10, 12]: 0.799 | Z-AUC ([10]; measured here: PEO4 Z-AUC): 1.07
